aSyn 5UTR act: Activators via SNCA 5'UTR binding, MLPCN; AID 1814, 2009; hit rate 7.1% among 300,000; alpha-synuclein 5'UTR reporter, activators screen; activity score, % (tested at 7.5 µM), hits read low; in the data active = activity score below about -60%
Starred values were filed as active, the others as inactive. Only a sample is shown.

SMILES	aSyn 5UTR act
Clc1ccc(-c2csc(N/N=C\c3cccnc3)n2)cc1	-77*
Cc1ccc(CNC(=O)Cc2cccs2)cc1	-70*
CN(C)c1ccc(/C=C(\C#N)C(=O)NCc2ccco2)cc1	-102*
CCCn1nnc(NC(=O)c2ccc(Br)cc2)n1	-137*
COc1ccc(Cc2nc(-c3ccc(NC(=O)c4cccnc4)cc3)no2)cc1	75
Cc1ccc(NC(=O)c2ccc3nc[nH]c3c2)cc1C	-170*
CCn1cc(Cl)c(C(=O)Nc2nccs2)n1	-82*
Cc1ccc2nc(NC(=S)NC(=O)c3cccs3)sc2c1	-104*
Cn1c(-c2ccc(Cl)cc2)cnc1N	-126*
Cc1cc(N2CCOCC2)nc2ccc(NC(=O)CCC(=O)N3CCCCC3)cc12	-90*
Cc1ccc(NC(=O)c2[nH]cnc2C(=O)NN)cc1	-65*
O=C(NC1CCN(Cc2ccccc2)CC1)c1ccc(Cn2c(=S)[nH]c3ccc(N4CCOCC4)cc3c2=O)cc1	-92*
COCCN(Cc1nc(-c2ccc(-c3ccccc3)cc2)oc1C)C(C)C	-215*
Clc1ccc(CSc2nnc3ccccn23)c(Cl)c1	-75*
N/C(=N\OC(=O)c1cc(Cl)ccc1Cl)c1ccccn1	-122*
NNc1nc2ccc(Cl)cc2s1	-140*
COc1ccc(CN(C(=O)c2cc3ccccc3oc2=O)C2CCCCC2)cc1OC	-65*
CCOc1cc(C2NN=C(c3ccccc3)S2)ccc1OCc1ccc(F)cc1 (stereo unspecified)	-129*
O=C(O)c1ccc(-c2noc(-c3ccc(F)cc3)n2)cc1	-93*
Cc1[nH]c2ccccc2c1C(=O)CSc1ccccn1	-68*
COc1ccc(C(=O)N/N=C(/C)c2cccc(NC(=O)C(F)(F)F)c2)cc1	-108*
Cc1cccc(Nc2nnc(SCC(=O)Nc3cccc(S(=O)(=O)N4CCCCC4)c3)s2)c1	-152*
CCOc1cc(/C=C2\CN(CC)C/C(=C\c3ccc(O)c(OCC)c3)C2=O)ccc1O	102
Cc1ccccc1Oc1ccc(Oc2ccccc2C)nn1	-136*
CS(=O)(=O)c1ccc2nc(NC(=O)C3COc4ccccc4O3)sc2c1 (stereo unspecified)	-98*
SMILES	aSyn 5UTR act
C/C(=N\NC(=O)c1cccc(N/N=C(\C)c2ccco2)c1)c1ccco1	-81*
CCC(=O)Nc1ccc(NC(=O)c2ccco2)cc1	-136*
O=C(O)c1ccc(NC(=S)NC(=O)c2ccc3ccccc3c2)cc1	-64*
CNC(=O)c1cc2c(cn1)[nH]c1ccccc12	-98*
COc1ccccc1-c1noc(-c2cccnc2)n1	-112*
O=c1ccc2ccc(OCc3ccccc3)cc2o1	-80*
COc1ccccc1C(=O)NNC(=O)c1ccccc1F	-97*
Cc1cc(C)n(-c2ccc3cccc(NS(C)(=O)=O)c3n2)n1	90
CC(C)c1ccc(NC(=O)C(=O)C2C(=O)Nc3ccccc32)cc1 (stereo unspecified)	-101*
Cc1cc(N2CCCCC2)nc2ccc(NC(=O)CCC(=O)NCCC(C)C)cc12	-131*
CCC(=O)Nc1cccc(NC(=S)NC(=O)c2ccc(Cl)cc2)c1	-151*
COc1ccc(-c2nc3cc(NC(=O)Cc4ccc(OC)c(OC)c4)ccc3o2)cc1	-69*
CC(C)C(=O)NNc1nc2ccccc2s1	-73*
O=[N+]([O-])c1ccc(N2CCN(c3ccccc3F)CC2)nc1	-66*
O=[N+]([O-])c1ccccc1-c1ccc(C(=S)N2CCCCC2)o1	-107*
CCOc1ccc2nc(SCC(=O)c3ccccc3)sc2c1	-100*
Cc1ccc(CNc2ccc(N3CCOCC3)cc2)cc1	-108*
CC(=O)CSc1nc2ccccc2o1	-75*
c1ccc(C2=NNC(=NC3CC3)SC2)cc1	58
O=C1NC(=S)N/C1=C/c1cccc2ccccc12	-129*
Cc1[nH]c2ccccc2c1/C=N/NC(=O)c1cccc([N+](=O)[O-])c1	-65*
O=C(N/N=C/c1cccs1)c1ccccn1	-79*
CC(=O)c1ccc(NC(=O)CN(c2c(C)cccc2C)S(C)(=O)=O)cc1	-131*
Cc1ccc2nc(-c3ccc(N4C(=N)SC5CS(=O)(=O)CC54)cc3)sc2c1 (stereo unspecified)	-101*
Cc1ccc(C)c(OCC(=O)Nc2cccc(C(=O)O)c2)c1C	-110*
SMILES	aSyn 5UTR act
O=C(CC1SC(N2CCCC2)=NC1=O)Nc1ccc(C(=O)Nc2ncccc2O)cc1 (stereo unspecified)	-266*
CCN(CC)c1ccc(NC(=S)NCC2CCCO2)cc1 (stereo unspecified)	-83*
CCN(C(=O)COC(=O)/C=C/c1cnc2ccccc2n1)c1ccccc1	-65*
COCCNC(=O)c1nc2ccccc2s1	-83*
COc1cccc2cc(-c3cn4cccc(C)c4n3)c(=O)oc12	-154*
Cc1ccc(C)c(NC(=O)c2ccccc2O)c1	-96*
Cc1ccc(NC(=O)C2CC3CCC2C3)c(Br)c1 (stereo unspecified)	-110*
CC(C)(C)C(=O)Nc1nnc(SCc2ccc(F)cc2)s1	-82*
O=c1oc2cc(O)c(Cl)cc2c2ccccc12	-88*
c1ccn2c(SCc3cn4ccsc4n3)nnc2c1	-166*
N#C/C(=C\C=C\c1ccccc1)C(=O)NCc1ccco1	-63*
COc1ccc(NC(=O)Nc2ccccc2F)c([N+](=O)[O-])c1	-139*
Brc1ccc(C2=CC(c3cccs3)n3ncnc3N2)cc1 (stereo unspecified)	-107*
CC(C)(C)c1nnc(NC(=O)Nc2ccc(Cl)cc2)s1	-114*
COc1ccc(C(=O)Nn2c(SCC(=O)N3CCC(C)CC3)nc3ccccc3c2=O)cc1	83
N/C(=N\OC(=O)c1ccc(Cl)cc1)c1ccccn1	63
CCCC(=O)Nc1ccc2oc(-c3cccnc3)nc2c1	-80*
Clc1ccccc1N/N=C/c1ccc2c(c1)OCO2	-176*
CCOC(=O)c1oc2cccc(OC(C)=O)c2c1C	-85*
COc1ccc(C(=O)c2c[nH]c3ccccc23)cc1	-196*
CCCC1CCC(c2ccc(OCC)cc2)=CC1=O (stereo unspecified)	-216*
CCCOC1CCCN(C(=O)c2cc(COc3ccc(F)c(F)c3)on2)C1 (stereo unspecified)	-118*
Cc1ccc(C)c(NC(=S)N=Nc2c(O)n(C)c3ccc(S(=O)(=O)N4CCOCC4)cc23)c1	78
Clc1ccc(-c2cc(CN3CCCCC3)no2)cc1Cl	-114*
O=C(N/N=C/c1cccs1)c1[nH]ncc1Br	-95*
SMILES	aSyn 5UTR act
O=C(CSc1nc(-c2ccc(F)cc2)cs1)N1CCOCC1	-119*
O=C(CN1C(=O)c2ccccc2S1(=O)=O)c1ccccc1Cl	101
Cc1ccc(-n2cc(CN3CCC(CO)(Cc4ccccc4)CC3)cn2)cc1	-108*
CS/C(N)=N/N=C/c1ccc2c(c1)OCO2	-119*
Cc1cc(=O)[nH]c(N/N=C/c2ccc(-c3ccc(F)cc3)o2)n1	-70*
O=C(CSc1n[nH]c(-c2ccccc2)n1)Nc1ccc(N2CCOCC2)cc1	-68*
CC(=O)OCc1nc2ccccc2s1	-136*
COc1ccc(-c2c/c(=N\c3nc(-c4ccccc4)c(C)s3)c3ccccc3o2)cc1O	75
CC(=O)N(C)c1ccc(NC(=O)Nc2ccccc2C)cc1	-107*
CC1(C)COC(c2coc3ccccc3c2=O)OC1	-97*
O=C(Oc1ccc(-c2cnc3ccccc3n2)cc1)c1ccc(Br)o1	-117*
COc1ccc(OC)c(/C=N\Nc2nccs2)c1	-65*
Cc1ccccc1C(=O)Nc1ccc(N2CCCC2)cc1	-154*

Screens from PubChem BioAssay.
